Experimental findings from PubChem BioAssay (Tox21) are described below.

Records with an inconclusive call do not appear. Where a call stands in place of a potency, no number is given. The source made the active and inactive calls. Calls come from the whole dose curve.

This experiment in a line: p53 small molecule agonists, cell-based qHTS assay with rat liver microsomes (AID 1963578). Conditions: HCT-116 p53RE-bla, beta-lactamase ratio, 16 h; series mostly up to 66 µM. Summed up: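 p53RE-bla cells, 4,000/well, pre-incubated 5 h, then given compounds plus rat liver microsomes (0.5 mg/mL final) and NADPH (0.5 mg/mL final). Incubation 16 h at 37 C; beta-lactamase reporter read by LiveBLAzer fluorescence after 2 h at room temperature.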

For `O=C(O)c1ccc(CO)o1`, the Potency entry was “inactive”.

For the compound `CCOC(=O)c1ccc(C)cc1`, the Potency result was “inactive”.

`NC(=O)C1CO1` (configuration not stated): the Potency result is “inactive”.

As to `Nc1cc([N+](=O)[O-])ccc1Cl`, the Potency entry was “inactive”.

Consider `Cc1ccc(N=Nc2c(O)ccc3ccccc23)c(C)c1`, for which the Potency entry is “inactive”.

Take `[Cl][Dy]([Cl])[Cl]`: the Potency entry was “inactive”.

Turning to `CCCCCCC1(C)CCC(=O)O1` (configuration not stated), the Potency entry is “inactive”.

For `Cc1cncc(C)c1`, the Potency result was “inactive”.

Regarding `C1=C\CC/C=C\CC/C=C\CC/1`, the Potency result is “inactive”.

`O=Cc1ccc(C(=O)O)cc1`: the Potency entry was “inactive”.

As to `CC(C)(C)c1ccc(O)c(C(C)(C)C)c1`, the Potency result is “inactive”.

For the compound `C=C(C)[C@H]1CC=C(C)CC1`, the Potency result was “inactive”.

As for `CCCCOC(O)CC` (configuration not stated), the Potency entry is “inactive”.

For `CCCCc1ccc2cccc(S(=O)(=O)O)c2c1`, the Potency entry is “inactive”.

Consider `CC(C)c1ccc(C=O)cc1`, for which the Potency result is “inactive”.

Regarding `CCCCCC/C=C/C(=O)OC`, the Potency result was “inactive”.

Turning to `Cc1cc(C)cc(N)c1`, the Potency entry is “inactive”.

For `O=C1c2ccccc2C(=O)C1c1ccc2cc(S(=O)(=O)O)cc(S(=O)(=O)O)c2n1`, the Potency entry is “inactive”.

As to `CCCCCCCCCCCCCCCCCCOCC(O)CO` (configuration not stated), the Potency entry is “inactive”.

`CCCC(=O)Nc1ccc(O)c(C(C)=O)c1`: the Potency result was “inactive”.

For the compound `CC(=O)OC/C=C/c1ccccc1`, the Potency entry was “inactive”.

For `CCCCCCCCCOS(=O)(=O)O`, the Potency result is “inactive”.

Turning to `C[N+](C)(CCOc1ccccc1)Cc1cccs1`, the Potency result was “inactive”.

Consider `C=CC(=O)O[C@H]1C[C@@H]2CC[C@@]1(C)C2(C)C`, for which the Potency result was “inactive”.

Regarding `CC(=O)Oc1cccc(O)c1`, the Potency entry is “inactive”.

On to `c1ccc(CSCc2ccccc2)cc1`, for which the Potency entry is “inactive”.

In the case of `CCC(C)C(=O)OCCc1ccccc1` (configuration not stated), the Potency result was “inactive”.

Turning to `O=C1CC(c2ccc(Cl)cc2)CC(=O)N1`, the Potency result is “inactive”.

As to `CCCCCCCN`, the Potency result was “inactive”.

As to `Cn1c(=O)c2[nH]c(Br)nc2n(C)c1=O`, the Potency result is “inactive”.

As to `CCOC(=O)c1ccc(OCCN2C[C@H](O)[C@@H](O)[C@H](O)[C@H]2CO)cc1`, the Potency entry was “inactive”.

Consider `CCO[Si](C)(C)OCC`, for which the Potency result was “inactive”.

As for `O=C(O)CCc1ccccc1`, the Potency entry was “inactive”.

With `CN(C)c1ccc2nc3ccc(=[N+](C)C)cc-3sc2c1`, the Potency entry is “inactive”.

On to `O=Cc1cc2ccccc2o1`, for which the Potency result is “inactive”.

Take `O=C(Nc1ccc([N+](=O)[O-])cc1Cl)c1cc(Cl)ccc1O`: the Potency entry was “inactive”.

Turning to `Cc1ccc(C(C)NC(=O)[C@@H](NC(=O)OC(C)C)C(C)C)cc1` (some centres not stated), the Potency result is “inactive”.

As to `CCCCOCCOCCOCCCC`, the Potency entry is “inactive”.

Take `COc1cc2c(Nc3ccc(Br)cc3F)ncnc2cc1OCC1CCN(C)CC1`: the Potency entry was “inactive”.

`CCN1CCC[C@H]1CNC(=O)c1c(O)c(Cl)cc(Cl)c1OC`: the Potency result is “inactive”.

Take `O=Nc1ccc(Nc2ccccc2)cc1`: the Potency result is “inactive”.

Consider `CCOC(=O)CCC(C)=O`, for which the Potency entry is “inactive”.

With `CC1CC(=O)CC(C)(C)C1` (configuration not stated), the Potency result is “inactive”.

As for `OCCN1CCN(CCCN2c3ccccc3C=Cc3ccccc32)CC1`, the Potency entry was “inactive”.

Turning to `CC1(C)[C@H]2CC[C@](C)(C2)[C@H]1O`, the Potency entry was “inactive”.

Take `CCOc1ccc(Cc2nccc3cc(OCC)c(OCC)cc23)cc1OCC`: the Potency entry was “inactive”.

Consider `O=C(O)c1cccc(C[C@@H]2COc3ccc(OCc4nc5cc(F)ccc5s4)cc3[C@@H]2O)c1`, for which the Potency entry is “inactive”.

Take `CC1=CCC(C(C)(C)O)CC1` (configuration not stated): the Potency result was “inactive”.

`CC(C)CCCC(C)CCO` (configuration not stated): the Potency result was “inactive”.

Take `COc1cc(Cl)ccc1Cl`: the Potency entry is “inactive”.

Take `COc1ccc(C(=O)CC(=O)c2ccc(C(C)(C)C)cc2)cc1`: the Potency result was “inactive”.

With `CCC(C)(Oc1ccc(C2(c3ccc(OC(C)(CC)C(=O)O)cc3)CCCCC2)cc1)C(=O)O` (configuration not stated), the Potency result was “inactive”.

Consider `NC(=O)NC1N=C([O][Al])NC1=O` (configuration not stated), for which the Potency result was “inactive”.

Regarding `CO[Si](CCCCl)(OC)OC`, the Potency entry was “inactive”.

As to `Cc1ccc2c(c1)OCC(=O)CO2`, the Potency entry was “inactive”.

In the case of `FC(F)(F)/C(=N\OCC1OCCO1)c1ccc(Cl)cc1`, the Potency entry was “inactive”.

As for `COC(C)(C)CCO`, the Potency result is “inactive”.

Consider `Cc1cc(C)c(C)c(O)c1`, for which the Potency result was “inactive”.

In the case of `CC1(C)[C@H]2CC[C@]1(C)[C@H](O)C2`, the Potency entry is “inactive”.

With `C=CC(C)(CCC=C(C)C)OC(=O)CC` (configuration not stated), the Potency result was “inactive”.

As for `C=CC(C)(CCC=C(C)C)OC=O` (configuration not stated), the Potency entry was “inactive”.

As to `O=C1C=CC(=O)O1`, the Potency entry was “inactive”.
